# Records with an inconclusive call do not appear. Active and inactive are the calls of the source. Rule for the calls, unless noted: active = hit-call score of the fitted dose curve at least 0.9, where 1 is the maximum; inactive = score below 0.9.
# Read-out: not listed separately
# Assay: BSK_SAg_SRB: Viability Assessment in the BioMAP Diversity Plus: SAg Assay (AID 2283096);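 note: cells read one day after compound addition; hits may be either gain or loss of signal compared with DMSO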
# Conditions: primary human HUVEC with PBMC
# In short: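 Human umbilical vein endothelial cells co-cultured with PBMC, read 24 h after compound dosing. Total protein measured by sulforhodamine B staining (0.1% SRB after 10% TCA fixation, absorbance 560 nm); bidirectional fit versus DMSO baseline.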
SMILES,outcome,AC50
O=C(O)Cc1cc(I)c(Oc2ccc(O)c(I)c2)c(I)c1,inactive,
Cc1cccc2ccccc12,inactive,
O=c1c(-c2ccc(O)cc2)coc2cc(O)cc(O)c12,,20 µM (active)
CC/C(=C(/CC)c1ccc(O)cc1)c1ccc(O)cc1,,23.1 µM (active)
Cc1cc(F)ccc1-c1cc(N2CC[C@@H](O)[C@H]2CO)ncc1N(C)C(=O)C(C)(C)c1cc(C(F)(F)F)cc(C(F)(F)F)c1,,10.8 µM (active)
O=C1O[C@H]([C@@H](O)CO)C(O)=C1O,inactive,
CO[C@H]1/C=C/O[C@@]2(C)Oc3c(C)c(O)c4c(O)c(c(/C=N/N5CCN(C)CC5)c(O)c4c3C2=O)NC(=O)/C(C)=C\C=C\[C@H](C)[C@H](O)[C@@H](C)[C@@H](O)[C@@H](C)[C@H](OC(C)=O)[C@@H]1C,inactive,
C[C@]12CC[C@@H]3c4ccc(O)cc4CC[C@H]3[C@@H]1CCC2=O,inactive,
Oc1ccc2ccccc2c1,inactive,
c1ccc(C[n+]2cccc3ccccc32)cc1,inactive,
CCCCCCCCCCCO,inactive,
O=C(Nc1ccc(Cl)cc1)Nc1ccc(Cl)c(Cl)c1,,2.28 µM (active)
CCCCCCCCOC(=O)c1cc(O)c(O)c(O)c1,,24.8 µM (active)
CN1C(=O)N(c2ccccc2Br)Cc2cnc(Nc3ccc4c(c3)OCC(CO)O4)nc21 (centres undefined),,2.23 µM (active)
Cc1occc1C(=O)Nc1ccc(C(=O)N2CCC(F)(F)/C(=C\C(=O)N3CCC(N4CCCCC4)CC3)c3ccccc32)cc1,inactive,
Cc1oc2c(NC(=O)c3c(Cl)cccc3Cl)cccc2c1C(C)(C)O,,25.3 µM (active)
O=C=NCCCCCCN=C=O,inactive,
c1ccc2ccccc2c1,inactive,
O=CCCCC=O,inactive,

SMILES,outcome,AC50
COc1cc(C(=O)NC2CCN(C)CC2)ccc1Nc1ncc2c(n1)N(C1CCCC1)CC(F)(F)C(=O)N2C,,18.6 µM (active)
O=C1c2ccccc2C(=O)N1CCc1noc(-c2ccc(CN3CCCCCC3)s2)n1,inactive,
CCCC(=O)OCCC(C)C,inactive,
Clc1cc(Cl)c2c(c1)N=C1CCCCCN1C2,inactive,
CC(C)(c1cc(Br)c(O)c(Br)c1)c1cc(Br)c(O)c(Br)c1,,29.4 µM (active)
CCCOC(=O)c1cc(O)c(O)c(O)c1,inactive,
O=C(OCCCCCCOC(=O)c1ccccc1)c1ccccc1,inactive,
CC(C)(C)c1cc(/C=C2\SC(N)=NC2=O)cc(C(C)(C)C)c1O,,26.6 µM (active)
CCO[Si](CCCNC(N)=O)(OCC)OCC,inactive,
O=C(O)Cn1c(=O)n(Cc2ccc(Br)cc2F)c(=O)c2ccc(Cl)cc21,inactive,
COc1ccc2cc(S(=O)(=O)N[C@H](CC(=O)N[C@H](Cc3ccc(CN4[C@H](C)CCC[C@@H]4C)cc3)C(=O)N(C)C(C)C)c3ccc4c(c3)OCO4)ccc2c1,,17.3 µM (active)
CC(C)(C)c1csc(-c2cc3cc(OCc4ccccc4CC(=O)O)ccc3o2)n1,,20 µM (active)
Cc1ccc(C(C)C)cc1,inactive,
O=C(O)c1ccccc1C(=O)OCc1ccccc1,inactive,
CCCCCCCC[Si](OCC)(OCC)OCC,,31.7 µM (active)
CCN(Cc1cccnc1)C(=O)c1cccc(Cl)c1[C@]1(C)C(=O)N(Cc2ccc(OC)cc2OC)c2ccc(Cl)cc21,,5.81 µM (active)
O=C(O)c1ccccc1-n1cc(C(=O)O)c(=O)c2cc(Nc3c(F)cc(F)cc3Cl)c(Cl)cc21,inactive,
Cc1cc2c(cc1C(F)(F)F)N(C(=O)Nc1ccc(Oc3cccnc3C)nc1)CC2,inactive,
CCCCOC(=O)CC(CC(=O)OCCCC)(OC(C)=O)C(=O)OCCCC,inactive,

# Molecular target: human CYP2B6, CYP2B6 (gene 1555) (UniProt P20813)
# Sequence (P20813 whole entry, looked up): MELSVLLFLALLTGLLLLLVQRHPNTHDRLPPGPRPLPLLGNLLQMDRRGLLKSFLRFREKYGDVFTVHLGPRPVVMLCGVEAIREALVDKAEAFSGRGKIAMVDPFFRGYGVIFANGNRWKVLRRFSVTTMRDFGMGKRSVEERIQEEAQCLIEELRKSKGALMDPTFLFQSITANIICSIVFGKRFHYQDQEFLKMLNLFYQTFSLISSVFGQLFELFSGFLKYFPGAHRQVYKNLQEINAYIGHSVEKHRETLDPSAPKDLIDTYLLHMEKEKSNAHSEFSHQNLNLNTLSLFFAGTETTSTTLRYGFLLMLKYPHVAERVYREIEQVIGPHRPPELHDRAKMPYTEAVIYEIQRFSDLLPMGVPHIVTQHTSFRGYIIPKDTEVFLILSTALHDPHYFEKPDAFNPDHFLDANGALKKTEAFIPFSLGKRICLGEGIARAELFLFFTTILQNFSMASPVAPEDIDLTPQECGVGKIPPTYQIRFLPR
# Assay: NVS_ADME_hCYP2B6: NovaScreen (NVS) CYP450-related Enzyme Activity (ADME) Assay for human CYP2B6 (AID 2283101; active = hit-call score of the fitted dose curve at least 0.9, where 1 is the maximum)
# Conditions: not given
# In short: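 Recombinant human CYP2B6 with fluorogenic substrate, read by fluorescence intensity 1 h after dosing. Primary screen in duplicate at 10 uM, actives followed in concentration series; signal loss relative to acetonitrile control.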
SMILES,outcome,AC50
O=c1c(-c2ccc(O)cc2)coc2cc(O)cc(O)c12,inactive,
CCCCCCCCOC(=O)c1cc(O)c(O)c(O)c1,,10.1 µM (active)
CCN(Cc1cccnc1)C(=O)c1cccc(Cl)c1[C@]1(C)C(=O)N(Cc2ccc(OC)cc2OC)c2ccc(Cl)cc21,inactive,

# Molecular target: human CYP1A2, CYP1A2 (gene 1544) (UniProt P05177)
# Sequence (P05177 whole entry, looked up): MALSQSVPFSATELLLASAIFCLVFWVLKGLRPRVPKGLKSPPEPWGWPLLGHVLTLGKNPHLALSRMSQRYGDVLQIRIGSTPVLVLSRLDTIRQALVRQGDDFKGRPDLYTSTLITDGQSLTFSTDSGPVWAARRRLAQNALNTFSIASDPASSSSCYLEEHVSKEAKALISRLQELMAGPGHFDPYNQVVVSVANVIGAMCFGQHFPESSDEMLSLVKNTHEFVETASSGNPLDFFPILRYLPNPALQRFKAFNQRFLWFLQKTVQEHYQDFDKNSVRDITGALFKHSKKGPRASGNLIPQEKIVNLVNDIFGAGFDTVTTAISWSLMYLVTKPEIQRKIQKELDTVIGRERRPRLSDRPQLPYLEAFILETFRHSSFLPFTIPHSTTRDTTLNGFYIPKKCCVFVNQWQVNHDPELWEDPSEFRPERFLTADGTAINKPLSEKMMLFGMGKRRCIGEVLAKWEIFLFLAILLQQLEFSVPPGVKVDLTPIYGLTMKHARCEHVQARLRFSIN
# Assay: NVS_ADME_hCYP1A2: NovaScreen (NVS) CYP450-related Enzyme Activity (ADME) Assay for human CYP1A2 (AID 2283102; active = hit-call score of the fitted dose curve at least 0.9, where 1 is the maximum;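 note: potency for inhibition since loss of fluorescence marks reduced CYP1A2 activity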)
# Conditions: not given
# In short: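 Fluorescence-intensity enzyme activity read-out, taken 0.5 h post-dosing, using insect-cell-derived recombinant CYP1A2 and specific fluorescent substrate. Acetonitrile served as negative control/baseline. Single-concentration duplicate screen at 10 uM, then concentration-response follow-up.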
row,SMILES,AC50
1,CCCCCCCCOC(=O)c1cc(O)c(O)c(O)c1,4.26 µM (active)
2,Clc1cc(Cl)c2c(c1)N=C1CCCCCN1C2,2.34 µM (active)
3,O=C(OCCCCCCOC(=O)c1ccccc1)c1ccccc1,5.42 µM (active)

# — PubChem BioAssay (EPA / NIEHS)
